PubChem BioAssay
Values joined by “and” are separate entries in the source; they are usually repeats but may differ in a detail not shown here. Equal values may be shown once. Active and inactive are the calls of the source.

Experiments:
[1] = anti-His antibody binders, primary screen, artefact control for SMM control protein annotation, biochemical, small-molecule microarray, 635 nm fluorescence (AID 1128); conditions: anti-His Alexa647 antibody binding, higher = more signal;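 note: score merges feature fluorescence with signal-to-noise for each printed compound spot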
[2] = tested on: Human papillomavirus type 1a E7 protein (residues 1-88); experiment: HPV1a E7 small-molecule binders, primary screen, biochemical, small-molecule microarray, residues 1-88, 635 nm (AID 1129); conditions: small-molecule microarray binding, fluorescence 635 nm; higher = more signal
[3] = molecular target: Focal adhesion kinase 1 (Homo sapiens) (UniProt Q05397); experiment: small-molecule microarray binders of FAK, primary screen, biochemical, 635/667 nm fluorescence, BSA, DTT (AID 1130); conditions: PTK2 binding, 635 nm fluorescence, higher = more signal;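 note: composite of spot emission at 667 nm and signal to noise over triplicate slides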
Sequence of Focal adhesion kinase 1 (Homo sapiens) (Q05397 whole entry, looked up): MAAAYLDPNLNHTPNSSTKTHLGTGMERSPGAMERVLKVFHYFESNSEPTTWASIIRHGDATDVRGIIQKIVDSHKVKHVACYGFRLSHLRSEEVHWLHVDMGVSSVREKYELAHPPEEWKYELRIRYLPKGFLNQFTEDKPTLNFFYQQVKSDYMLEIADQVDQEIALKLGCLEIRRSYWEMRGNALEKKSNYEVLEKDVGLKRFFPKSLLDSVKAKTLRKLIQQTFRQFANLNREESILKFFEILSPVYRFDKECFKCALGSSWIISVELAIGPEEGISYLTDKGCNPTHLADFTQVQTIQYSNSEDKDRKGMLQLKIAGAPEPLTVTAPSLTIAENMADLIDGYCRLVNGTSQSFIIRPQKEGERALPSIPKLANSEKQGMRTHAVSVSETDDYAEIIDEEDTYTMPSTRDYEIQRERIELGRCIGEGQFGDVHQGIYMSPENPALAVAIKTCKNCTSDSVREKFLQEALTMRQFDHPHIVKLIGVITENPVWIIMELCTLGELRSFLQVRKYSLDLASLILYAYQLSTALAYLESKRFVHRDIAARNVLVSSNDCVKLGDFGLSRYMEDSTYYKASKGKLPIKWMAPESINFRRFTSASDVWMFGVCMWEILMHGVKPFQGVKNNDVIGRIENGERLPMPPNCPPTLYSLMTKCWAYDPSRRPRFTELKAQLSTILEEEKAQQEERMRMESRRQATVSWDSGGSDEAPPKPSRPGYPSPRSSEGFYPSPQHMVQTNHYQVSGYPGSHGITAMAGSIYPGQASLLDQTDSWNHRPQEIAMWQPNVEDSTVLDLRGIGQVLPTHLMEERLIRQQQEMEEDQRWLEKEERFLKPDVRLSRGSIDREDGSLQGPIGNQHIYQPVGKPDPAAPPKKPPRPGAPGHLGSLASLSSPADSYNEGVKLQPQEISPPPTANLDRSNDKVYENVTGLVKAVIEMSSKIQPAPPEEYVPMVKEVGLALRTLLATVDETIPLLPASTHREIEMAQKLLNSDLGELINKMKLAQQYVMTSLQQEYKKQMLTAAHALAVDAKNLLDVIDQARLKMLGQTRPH

[4] = tested on: Fibrinogen (Alexa647-labelled); experiment: fibrinogen binders on compound microarrays, profiling panel, artefact control for SMM control-protein annotation, biochemical, small-molecule microarray, 635/667 nm fluorescence (AID 1131); conditions: fibrinogen-A647 binding fluorescence, higher = more signal;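 note: z-score merges 667 nm fluorescence with per-spot signal-to-noise over triplicate slides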
[5] = molecular target: Follistatin (Homo sapiens) (UniProt P19883); experiment: follistatin binders on small-molecule microarrays, primary screen, biochemical, small-molecule microarray, 635/667 nm fluorescence (AID 1132); conditions: FST binding, 635 nm fluorescence, higher = more signal
Sequence of Follistatin (Homo sapiens) (P19883 whole entry, looked up): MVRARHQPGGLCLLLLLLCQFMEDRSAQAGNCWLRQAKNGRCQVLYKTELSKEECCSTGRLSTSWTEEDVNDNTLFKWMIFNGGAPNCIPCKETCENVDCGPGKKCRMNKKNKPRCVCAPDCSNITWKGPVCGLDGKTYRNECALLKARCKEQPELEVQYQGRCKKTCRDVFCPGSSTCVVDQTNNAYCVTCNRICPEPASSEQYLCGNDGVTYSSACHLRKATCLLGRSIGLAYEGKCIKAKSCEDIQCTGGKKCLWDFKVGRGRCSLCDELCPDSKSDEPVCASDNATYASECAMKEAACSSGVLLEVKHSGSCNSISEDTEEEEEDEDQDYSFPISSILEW

[6] = molecular target: Fibroblast growth factor 2 (Homo sapiens) (UniProt P09038); experiment: FGF2 binders on small-molecule microarrays, primary screen, biochemical, small-molecule microarray, 635/667 nm fluorescence (AID 1133); conditions: small-molecule microarray binding, FGF2, fluorescence 635/667; higher = more signal
Sequence of Fibroblast growth factor 2 (Homo sapiens) (P09038 whole entry, looked up): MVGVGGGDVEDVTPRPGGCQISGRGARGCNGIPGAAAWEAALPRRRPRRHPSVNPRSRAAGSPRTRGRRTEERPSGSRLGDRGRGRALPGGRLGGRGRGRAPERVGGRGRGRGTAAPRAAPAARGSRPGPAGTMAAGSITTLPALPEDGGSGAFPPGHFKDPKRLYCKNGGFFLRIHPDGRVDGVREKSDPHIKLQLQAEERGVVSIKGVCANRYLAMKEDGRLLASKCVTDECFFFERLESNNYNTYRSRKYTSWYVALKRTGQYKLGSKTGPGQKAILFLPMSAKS

[7] = mitochondrial membrane potential change in A549 cells, profiling panel, cell-based, JC-1 fluorescence, basal, 24 h, 100 nL (AID 1138); conditions: higher = more signal;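 note: A549 lung adenocarcinoma cells under basal conditions with no added stimulus; test concentration not given here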
Lefty1 = Lefty1 binders on small-molecule microarrays, primary screen, biochemical, small-molecule microarray, 635/667 nm fluorescence (AID 1139); conditions: small-molecule microarray binding, fluorescence 635/667; higher = more signal
[8] = tested on: wheat germ agglutinin (Triticum aestivum), Alexa647-labelled; experiment: wheat germ agglutinin binders on compound microarrays, profiling panel, artefact control for SMM control-protein annotation, biochemical, small-molecule microarray, 635/667 nm fluorescence (AID 1140); conditions: WGA-A647 binding, 635 nm fluorescence, higher = more signal;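 note: score merges 667 nm feature emission with signal to noise over triplicate slides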
[9] = molecular target: Luciferin 4-monooxygenase (Photinus pyralis) (UniProt P08659); experiment: firefly luciferase enzyme inhibitors, primary screen, biochemical, luminescence, purified enzyme, 2006 set (AID 1141); conditions: SteadyGlo luminescence, 30 min, higher = more signal, called active from +8 up or from −8 down;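 note: cell-free assay with purified firefly luciferase at 100 ng per well in PBS; test concentration not given here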
Sequence of Luciferin 4-monooxygenase (Photinus pyralis) (P08659 whole entry, looked up): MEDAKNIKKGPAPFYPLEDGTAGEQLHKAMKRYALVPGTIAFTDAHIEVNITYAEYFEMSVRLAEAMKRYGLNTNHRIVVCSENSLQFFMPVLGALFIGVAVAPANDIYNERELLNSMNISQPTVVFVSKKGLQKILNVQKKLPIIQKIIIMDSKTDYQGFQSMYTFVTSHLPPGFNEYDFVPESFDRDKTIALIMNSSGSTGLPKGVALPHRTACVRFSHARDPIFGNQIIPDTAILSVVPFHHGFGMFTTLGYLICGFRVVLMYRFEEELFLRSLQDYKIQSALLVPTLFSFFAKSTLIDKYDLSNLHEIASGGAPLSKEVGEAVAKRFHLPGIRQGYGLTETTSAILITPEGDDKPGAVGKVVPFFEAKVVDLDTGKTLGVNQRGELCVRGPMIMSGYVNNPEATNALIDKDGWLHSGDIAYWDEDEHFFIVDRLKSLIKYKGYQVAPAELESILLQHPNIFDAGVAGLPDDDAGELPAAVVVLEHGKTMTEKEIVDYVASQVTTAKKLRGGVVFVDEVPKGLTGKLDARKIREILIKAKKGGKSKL

Row | Compound | composite z-score [1] | composite z-score [2] | composite z-score [3] | composite z-score [4] | composite z-score [5] | composite z-score [6] | z-score [7] | composite z-score (Lefty1) | composite z-score [8] | z-score [9]
1 | CCCC[C@@H]1CN2[C@@H](CC[C@@H](C)[C@@H]2c2ccc(Br)cc2)C(=O)O1 | 2.07 and 0.917 | 1.16 and 0.572 | 0.367 and -0.0877 | 0.822 and 0.727 | 0.493 and 0.606 | 0.295 and 0.952 | -0.555 and 1.63 | 0.647 and 0.882 | 0.303 and 0.182 | 0.355 (inactive) and -0.572 (inactive)
2 | Cc1ccc(S(=O)(=O)OC[C@@H]2CN3[C@@H](CC[C@@H](C)[C@@H]3c3ccc(Br)cc3)C(=O)O2)cc1 | 0.882 and -0.0006 | 0.433 and 0.434 | 0.0343 and 0.0817 | 0.555 and 0.193 | 0.137 and 0.577 | 0.281 and 0.102 | -0.346 and 0.285 | 0.229 and 0.512 | 0.382 and 0.37 | 0.39 (inactive) and 0.13 (inactive)
3 | C[N+](C)(C)CCCCNC(=O)[C@H]1C[C@H]2C(=O)N[C@@H](CCCC[N+](C)(C)C)C(=O)N2[C@H]1c1ccc(O)cc1 | 2.99 and 3.33 | 0.395 and -1.59 | 0.267 and -0.478 | 0.56 and -1.1 | 1.57 and 1.45 | 2.01 and 1.99 | -0.0637 and -0.967 | 1.62 and 1.64 | -0.608 and -1.01 | 0.325 (inactive) and 0.332 (inactive)
4 | CC(C)[Si]1(C(C)C)OCc2cc(CCCc3cc4c(c(CCc5ccccc5)n3)[Si](C(C)C)(C(C)C)OC4)nc(CCc3ccccc3)c21 | -0.779 and 0.0773 | -0.265 and 0.56 | -0.293 and -0.0124 | -0.551 and 0.0539 | -0.43 and 0.238 | -0.0119 and 0.483 | 0.627 and 0.00206 | -0.11 and 0.41 | -1.24 and -0.214 | -1.11 (inactive) and 0.714 (inactive)
5 | C[C@@]1([C@@H](NC(=O)Cc2ccccc2)c2ccc(-c3ccccc3)cc2)C[C@H]1C1CCCCC1 | 1.13 and 1.49 and 1.27 | 1.18 and 1.08 and 0.987 | 0.284 and 0.0485 and 0.83 | 0.666 and 0.314 and 0.934 | 0.153 and -0.222 and -0.138 | -0.131 and -0.0451 and -0.355 | -0.788 and 0.267 and 0.196 | -1.08 and -1.06 and -0.0526 | 1.04 and 0.829 and 1.15 | 0.393 (inactive) and 0.406 (inactive) and 1.92 (inactive)
6 | C=CCN(C(=O)C1N(c2c(Cl)cccc2CO)C(=O)C2C(C(=O)O)C3C=CC21O3)c1ccc(OC)cc1 (stereo not given) | 0.0132 and -1.11 | -0.52 and -1.47 | -0.542 and -1.13 | -0.79 and -1.58 | -1.08 and -1.26 | -1.37 and -1.76 | -1.09 and 1.22 | -2.14 and -2.24 | 0.174 and -1.28 | 1.4 (inactive) and -1.32 (inactive)
7 | C=CCN(Cc1ccccc1)C(=O)C1N(C(C)(C)CO)C(=O)C2C(C(=O)O)C3C=CC21O3 (stereo not given) | -1.67 and -0.97 | -1.24 and -0.825 | -0.571 and -1.31 | -2.5 and -2.76 | -2.21 and -1.21 | -1.48 and -2.77 | -0.188 and -0.414 | -2.57 and -1.65 | -1.76 and -0.466 | 0.519 (inactive) and 1.45 (inactive)
8 | CC(C)OC(=O)C=C1C[C@@H](c2ccccc2)O[C@@H](c2ccccc2)O1 | 0.871 and 1.47 | 1.23 and 1.25 | 0.255 and 0.796 | 0.977 and 0.962 | 1.26 and 1.31 | 1.42 and 1.02 | 1.55 and 0.229 | 1.11 and 1.31 | 0.824 and 1.3 | 0.992 (inactive) and -0.692 (inactive)
